Experimental data reported in PubChem BioAssay (NCI).
The panel holds about 83,000 compounds, 20% with a hit somewhere; the sample as a whole holds those more often.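 The test compound was applied at a single concentration to cells in 96-well plates for 48 hours, and percent growth was recorded.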 Unmarked numbers belong to inactive results. Activity calls are given as the source filed them. Rule for the calls: active = growth percent below 10; inactive = the rest.

System: MDA-MB-435 melanoma
Test: NCI-60 one-dose screen, 48 h (100 = growth as untreated, 0 = no growth, -100 = all killed)
Details: 10 µM

Structure (SMILES) | growth
CC[C@]12C=CCN3CC[C@@]4(c5ccc(OC)cc5N(C)[C@H]4[C@@](O)(C(=O)OC)[C@@H]1OC(=O)CCCC[P+](C1CCCCC1)(C1CCCCC1)C1CCCCC1)[C@@H]32 | -90.5% (active)
CC(=O)Oc1ccccc1C(=O)[Se]C(=NC(C)C)NC(C)C | -94.1% (active)
COCCOCCOCCOc1ccc(-n2cc(CCCN(CCNc3ccnc4cc(Cl)ccc34)C(=O)CCC(=O)O[C@@H]3O[C@@H]4OC5(C)CC[C@H]6[C@H](C)CC[C@@H]([C@H]3C)[C@@]46OO5)nn2)cc1 | 24.8%
C[C@H]1[C@@H](CC(=O)N[C@@H](Cc2coc3ccccc23)B(O)O)O[C@@H]2OC3(C)CC[C@H]4[C@H](C)CC[C@@H]1[C@@]24OO3 | -53.8% (active)
COP(=O)(CC(F)(F)C(F)(F)F)OC | 9.6% (active)
CC12OOC(C)(OO1)C2CCC(=O)NCCNc1ccnc2cc(Cl)ccc12 (stereo not given) | 97.7%
CC[C@]12C=CCN3CC[C@@]4(c5ccc(OC)cc5N(C)[C@H]4[C@@](O)(C(=O)OC)[C@@H]1OC(=O)CCC[P+](c1ccc(C)cc1)(c1ccc(C)cc1)c1ccc(C)cc1)[C@@H]32 | -57.5% (active)
CC(C)N=C([Se])NC(=O)c1ccccc1 | 22.5%
CC[C@]12C=CCN3CC[C@@]4(c5ccc(OC)cc5N(C)[C@H]4[C@@](O)(C(=O)OC)[C@@H]1OC(=O)CCC[P+](C1CCCCC1)(C1CCCCC1)C1CCCCC1)[C@@H]32 | -80.1% (active)
CC1=C(COCCOC(=O)c2ccc(S(=O)(=O)F)cc2)C2=C(C)C3(CC3)[C@@](C)(O)C(=O)C2=C1 | 3.24% (active)
